# Measurements from PubChem BioAssay AID463195 (Sanford-Burnham Center for Chemical Genomics, 2010).
# In all, about 330,000 compounds went through this assay and about 4,600 (1.4%) were called active. The list comes from a sample in which actives are over-represented; it also holds similar structures and randomly drawn compounds. Unmarked numbers belong to inactive results.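 The calls were made as follows: active = inhibition of 40% or more at the single tested concentration; inactive = the rest.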
# Test: growth inhibitors of isogenic TIM10 control yeast, primary screen, counter-screen for tim10-1 yeast inhibitor project, luminescence, uHTS (AID 463195);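 also: wild-type TIM10 isogenic control strain grown at permissive 25 °C; 0% = DMSO yeast wells and 100% = minimal medium wells without yeast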
# Settings: S. cerevisiae TIM10 strain growth, BacTiter-Glo luminescence, 24 h; at 10 µM; active compounds read high
row,Structure (SMILES),inhibition
1,COc1cc(NC(=O)c2ccc3c(c2)OCO3)ccc1NC(=O)c1cccs1,11%
2,O=C(NCc1ccc2c(c1)OCO2)c1c(O)nc2sccn2c1=O,45% (active)
3,Cc1cc(C)c(S(=O)(=O)N2CCC(C(=O)OCc3c(C)noc3C)CC2)c(C)c1,8.76%
4,COc1cc(C=NNC(=O)c2cccnc2)ccc1OC(=O)c1ccccc1F,7.06%
5,Cc1cccc(NC(=O)Nc2cccc(Oc3c(F)c(F)c(F)c(F)c3F)c2)c1,8.17%
6,CC(=O)c1ccc(NC(=S)N(Cc2ccccc2)C(C)C2CC2)cc1 (stereo unspecified),12.5%
7,O=C(COC(=O)C1CCCCC1)Nc1ccc([N+](=O)[O-])cc1,30.8%
8,Cc1cccc(NC(=O)CN2CCN(CC(=O)NCC3(N4CCCCC4)CCCCC3)CC2)c1C,-26%
9,O=C(O)CCc1nc2cc(Cl)ccc2n(Cc2ccccc2)c1=O,21.5%
10,Cc1cccc(NC(=O)CN2CCN(C(=O)C3CCN(C(=O)/C=C/c4ccccc4)CC3)CC2)c1C,8.87%
11,COc1ccccc1N1CCN(S(=O)(=O)c2ccc3c(c2)NC(=O)CS3)CC1,12.3%
12,Cc1cc(C)nc(S/C=C/C(=O)c2ccccc2)n1,49% (active)
13,Cc1ccc(N(C(=O)c2sc(C)nc2C)C(C(=O)NC(C)(C)C)c2ccncc2)cc1 (stereo unspecified),-2.14%
14,Cc1nc(-c2ccc(NC(=O)c3cccs3)cc2)cs1,49.5% (active)
15,COc1ccccc1CNC(=O)C1CCN(C(=O)[C@@H]2Cc3ccccc3CN2)CC1,6.93%
16,NS(=O)(=O)c1ccc(CCNC(=S)Nc2ccc(S(N)(=O)=O)cc2)cc1,1.03%
17,COc1ccc(CCNC(=O)COC(=O)Cc2cccc(F)c2)cc1,7.57%
18,O=S(=O)(Nc1cccc(Oc2ccc(Cl)cc2)n1)c1ccc(F)cc1,37.9%
19,CCOC(=O)C1CCCN(C(=O)c2ccc(CS(=O)(=O)c3ccc(Br)cc3)o2)C1 (stereo unspecified),4.19%
20,CCC(C)NC(=O)c1nn(C)c(=O)c2ccccc12 (stereo unspecified),1.61%
21,CC1(C)CC(CCC(=O)Nc2ccccc2Cl)C(=O)O1 (stereo unspecified),1.62%
22,Cc1cccc(NC(=S)NC23CN4CN(CN(C4)C2)C3)c1,-11.6%
23,NC(=O)C[n+]1cccc(C(N)=O)c1,13.2%
24,O=C(Nc1cccc(Cl)c1Cl)c1ccccc1NC(=O)C1CC=CCC1C(=O)O (stereo unspecified),-0.652%
25,OCC1(Cc2ccccc2C(F)(F)F)CCN(Cc2cccc3cnccc23)CC1,-41.2%
26,COc1ccccc1-c1n[nH]c2c1[C@H](C)CC[C@H]2C(C)C,56% (active)
